Assay results reported in PubChem BioAssay.

Assay: budding yeast growth modifiers under rapamycin – strain BY4716, OD600, 96 h, primary screen (AID 1091); further: test concentration not given here
Conditions: S. cerevisiae BY4716 + rapamycin, higher = more signal, called active from +8 up or from −8 down

z-score, inactive:
COc1cc2c(cc1OC)CN(C(=O)[C@@H]1[C@H]3C(=O)O[C@H](c4ccccc4)[C@H](c4ccccc4)N3[C@H](c3ccc(OCCO)cc3)[C@@]13C(=O)Nc1ccc(C#CC4(O)CCCCCC4)cc13)CC2 5.25
C=C(/C(=C/C[C@H](OC(C)=O)c1cccc(OCCO)c1)c1cnc2ccccc2c1)C(C)C 1.35
OCCCC1=CC(c2ccc(CN3CCCC3)cc2)N(Cc2sc3ccccc3c2Cl)CC1 (stereo not given) -0.628
CCOC(=O)C[C@H]1[C@H](OC(=O)c2ccccc2-c2ccccc2)[C@@H](NC(=O)C2CCCCC2)c2cc(OCCCO)ccc2N1C(=O)Cc1ccc(OC)cc1 -0.144
CN1C(=O)C2C=CC(C(O)c3cccc4ccccc34)N(N3CCCCC3)C2C1=O (stereo not given) 0.579
CC1=C([C@H](O)CCc2ccccc2)[C@H](CO)[C@@H]2C(=O)N(C)C(=O)[C@@H]2C1 0.123
O=C1O[C@@H](c2ccccc2)[C@@H](c2ccccc2)N2[C@@H](c3ccc(OCCO)cc3)[C@]3(C(=O)Nc4ccccc43)[C@@H](C(=O)O)[C@H]12 -0.219
C=C(/C(=C/C[C@@H](OC(C)=O)c1cccc(OCCO)c1)c1cc(C(=O)OC)ccc1OC)C(C)C -0.87
CCOC(=O)C[C@H]1[C@H](OC(=O)c2cc3ccccc3oc2=O)[C@@H](NC(=O)c2ccc(-c3ccccc3)cc2)c2cc(OCCCO)ccc2N1C(=O)c1ccc2ccccc2n1 1.14
CC[C@H]1C2=C3C(CC[C@H]4C(OCc5ccc(F)cc5C(F)(F)F)OC[C@](C)([C@@H]34)N(C(=O)OC(C)(C)C)C2)C(COC)C1COC (stereo not given in full) 0.153
C=CCOC(=O)[C@H]1[C@@H]2C(=O)O[C@@H](c3ccccc3)[C@@H](c3ccccc3)N2[C@@H](c2ccc(OCCOC(=O)[C@H]3C[C@H]4C(=O)N[C@@H](CCCCNC(C)=O)C(=O)N4[C@H]3c3ccc(O)cc3)cc2)[C@]12C(=O)Nc1ccccc12 0.491
[N-]=[N+]=Nc1ccccc1[C@@H]1OC(c2ccc(OCCCO)cc2)=N[C@]1(Cc1ccccc1)C(=O)NCC(O)CO (stereo not given in full) 1.32
COc1ccc(C(O)C2C=CC3C(=O)N(c4ccccc4)C(=O)C3N2Nc2ccc([N+](=O)[O-])cc2)cc1 (stereo not given) 3.22
O=C1OCC=C[C@H]2OC34C=CCN(Cn5nnc6ccccc65)C(=O)[C@H]3N(CCCO)C(=O)[C@@H]4[C@@H]12 (stereo not given in full) -0.437
CCC[C@@H]1C[C@@]1(CCC)[C@@H](NC(=O)OCc1ccccc1)c1ccc(-c2ccccc2)cc1 -0.0091
CC(C)(C)OC(=O)CC[C@@]1(C(=O)NCc2ccccc2)N=C(c2ccc(OCCCO)cc2)O[C@@H]1c1ccccc1N=[N+]=[N-] 3.64
COCCCNC(=O)[C@]1(CCS(=O)(=O)c2ccccc2)N=C(c2ccc(OCCCO)cc2)O[C@@H]1c1ccccc1CN=[N+]=[N-] 2.59
C=C(COC)/C(=C/C[C@H](OC(=O)c1ccncc1)c1ccccc1OCCO)c1cnc2ccccc2c1 -0.252
O=C(NCC(F)(F)F)[C@@H]1c2ccccc2C(=O)N(Cc2cc(F)cc(C(F)(F)F)c2)[C@H]1c1ccc(CO)cc1 0.29
Cc1ccccc1C(O)C1C=CC2C(=O)N(C)C(=O)C2N1N(c1ccccc1)c1ccccc1 (stereo not given) 0.753
COCCOC(=O)N1C(=O)[C@@]2(c3cc(C#CC4=CCCCC4)ccc31)[C@H](C(N)=O)[C@H]1C(=O)O[C@H](c3ccccc3)[C@H](c3ccccc3)N1[C@@H]2c1ccccc1OCCO 1.99
C[N+](C)(C)CCCCCCNC(=O)[C@H]1C[C@H]2C(=O)NCC(=O)N2[C@H]1c1ccc(O)cc1 -0.489
O=C1OCC=C[C@H]2OC34C=CCN(Cc5ccccc5)C(=O)[C@H]3N(CCCCCCO)C(=O)[C@@H]4[C@@H]12 (stereo not given in full) -1.53
COc1ccc(-c2nc(-c3ccccc3)c3c(c2C)CO[Si]3(C(C)C)C(C)C)cn1 -0.0892
COCCOC(=O)N1C(=O)[C@@]2(c3cc(C#CC4(O)CCCCCC4)ccc31)[C@H](c1ccc(O)cc1)N1[C@H](c3ccccc3)[C@H](c3ccccc3)OC(=O)[C@H]1[C@@H]2C(=O)NC[C@H](O)c1ccccc1 0.939
